Results filed as inconclusive are left out. Where a call stands in place of a potency, no number is given. Active and inactive are the calls of the source. Calls follow the shape of the dose curve; as a rule, active = well fitted curve in the direction sought with a large enough effect; inconclusive = small, poorly fitted or top-dose-only effect, or another doubt; inactive = no such curve, though single readings can be large; an effect the other way counts as inactive or inconclusive.

Chain of Lysine-specific demethylase 5B (Homo sapiens) (Q9UGL1 whole entry, looked up): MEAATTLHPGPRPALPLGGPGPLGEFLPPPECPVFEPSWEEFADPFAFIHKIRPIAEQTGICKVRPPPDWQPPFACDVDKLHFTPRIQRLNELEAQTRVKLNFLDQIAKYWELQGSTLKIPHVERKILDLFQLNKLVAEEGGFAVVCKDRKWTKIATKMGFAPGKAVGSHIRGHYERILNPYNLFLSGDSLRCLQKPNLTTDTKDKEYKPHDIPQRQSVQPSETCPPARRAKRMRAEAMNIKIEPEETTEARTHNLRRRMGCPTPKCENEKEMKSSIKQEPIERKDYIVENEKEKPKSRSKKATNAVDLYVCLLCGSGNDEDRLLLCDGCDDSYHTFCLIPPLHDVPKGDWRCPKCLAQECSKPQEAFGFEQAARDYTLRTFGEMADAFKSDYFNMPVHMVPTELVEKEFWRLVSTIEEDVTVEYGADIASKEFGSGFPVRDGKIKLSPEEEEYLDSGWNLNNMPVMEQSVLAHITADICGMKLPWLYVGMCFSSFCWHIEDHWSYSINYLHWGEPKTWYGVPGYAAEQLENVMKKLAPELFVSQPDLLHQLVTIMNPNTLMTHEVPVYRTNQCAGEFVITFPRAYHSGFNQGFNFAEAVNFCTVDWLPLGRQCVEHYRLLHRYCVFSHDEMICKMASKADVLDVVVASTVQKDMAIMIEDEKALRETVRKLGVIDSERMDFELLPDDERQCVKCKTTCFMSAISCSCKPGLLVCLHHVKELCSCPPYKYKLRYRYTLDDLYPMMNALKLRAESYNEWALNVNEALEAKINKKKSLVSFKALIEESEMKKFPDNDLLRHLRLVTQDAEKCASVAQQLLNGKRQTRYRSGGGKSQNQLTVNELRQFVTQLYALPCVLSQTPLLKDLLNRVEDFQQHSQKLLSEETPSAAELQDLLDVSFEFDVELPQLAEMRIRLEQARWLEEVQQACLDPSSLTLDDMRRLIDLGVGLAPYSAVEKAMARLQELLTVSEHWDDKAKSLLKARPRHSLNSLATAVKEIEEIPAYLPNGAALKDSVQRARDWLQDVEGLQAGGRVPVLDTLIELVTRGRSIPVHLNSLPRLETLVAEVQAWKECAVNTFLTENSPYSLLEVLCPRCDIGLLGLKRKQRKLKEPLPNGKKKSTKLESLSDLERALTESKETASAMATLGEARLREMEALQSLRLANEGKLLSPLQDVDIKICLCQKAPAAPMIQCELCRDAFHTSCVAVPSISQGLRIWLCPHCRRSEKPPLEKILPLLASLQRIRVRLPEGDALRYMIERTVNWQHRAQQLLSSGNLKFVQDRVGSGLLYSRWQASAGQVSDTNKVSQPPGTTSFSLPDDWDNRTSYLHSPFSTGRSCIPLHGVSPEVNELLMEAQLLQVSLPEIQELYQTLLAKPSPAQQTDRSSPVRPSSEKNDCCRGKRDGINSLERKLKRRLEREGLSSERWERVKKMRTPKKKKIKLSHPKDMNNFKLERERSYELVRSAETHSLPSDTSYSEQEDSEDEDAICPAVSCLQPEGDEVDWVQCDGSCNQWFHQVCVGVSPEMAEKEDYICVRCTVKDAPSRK

One experiment has as its target Lysine-specific demethylase 5B (Homo sapiens) (UniProt Q9UGL1). In words: Optimization screen for KDM5B Histone Demethylases FDH coupled qHTS against the LOPAC library (AID 1347166). The conditions noted are these: KDM5B demethylation, FDH-coupled NADH fluorescence (FDH is formaldehyde dehydrogenase); series mostly up to 57.5 µM. The gist of the method: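 KDM5BDeltaAP (200nM final) preincubated 10 min with compound, then 12.5uM H3K4Me3, 25uM a-ketoglutarate, ascorbate, Fe(II), NAD+ and FDH added; 50mM HEPES pH 7.5, 0.01% Tween-20. NADH fluorescence (340/450 nm) change over 30 min, room temperature.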
In general terms: In qHTS, concentration-response curves come from the screen itself.
For the molecule `N[C@@H](Cn1oc(=O)[nH]c1=O)C(=O)O`, the Potency entry was “inactive”.

Consider `NC(C(=O)O)c1cc(=O)[nH]o1` (stereo unspecified), for which the Potency result is “inactive”.

With `C[N+](C)(C)CCOC(=O)CBr`, the Potency result was “inactive”.

Take `CC(N)Cc1c[nH]c2ccc(OCc3cccs3)cc12` (stereo unspecified): the Potency result was “inactive”.

On to `NC(=O)COc1c(F)cc(SCCNS(=O)(=O)c2ccccc2)cc1F`, for which the Potency result was “inactive”.

As to `C#CCN[C@H](C)Cc1ccccc1`, the Potency entry was “inactive”.

With `Ic1ccccc1CNC1C2CCN(CC2)C1C(c1ccccc1)c1ccccc1` (stereo unspecified), the Potency entry is “inactive”.

For the molecule `CCCN1CCC[C@@H](c2cccc(O)c2)C1`, the Potency entry was “inactive”.

With `NC(=O)c1cc(N2CC2)c([N+](=O)[O-])cc1[N+](=O)[O-]`, the Potency entry was “inactive”.

Turning to `N=C(N)c1ccc(CS(=O)(=O)F)cc1`, the Potency entry is “inactive”.

As to `CCCN1CCc2cc(O)cc3c2[C@H]1Cc1ccc(O)c(O)c1-3`, the Potency entry was “inactive”.

On to `COc1ccc2c(c1)[C@@]13CCCC[C@H]1[C@@H](C2)NCC3`, for which the Potency entry was “inactive”.

As for `C[C@H](Cc1ccc2c(c1)OC(C(=O)O)(C(=O)O)O2)NC[C@H](O)c1cccc(Cl)c1`, the Potency entry is “inactive”.

On to `C[C@@H]1[C@@H]2Cc3ccc(O)cc3[C@@]1(C)CCN2CC1CC1`, for which the Potency entry was “inactive”.

For `C[N+]1(C)CCN(c2ccccc2)CC1`, the Potency entry was “inactive”.

With `CCCN(CCC)[C@H]1CCc2c(F)ccc(O)c2C1`, the Potency result was “inactive”.

`C[Se]C[C@H](N)C(=O)O`: the Potency entry was “inactive”.

Regarding `COc1ccc2c(c1)/C(=C/c1cnc[nH]1)C(=O)N2`, the Potency result was “inactive”.

With `N[C@@H](Cn1ccc(=O)[nH]c1=O)C(=O)O`, the Potency entry was “inactive”.

With `COc1ccc2[nH]cc(CCN)c2c1`, the Potency entry is “inactive”.

With `C[C@@H]1O[C@H](C[N+](C)(C)C)CS1`, the Potency entry was “inactive”.

With `NC(=O)c1ccc(OCC(O)CN2CC=C(c3ccc(F)cc3)CC2)cc1` (stereo unspecified), the Potency result is “inactive”.

Regarding `O=C1CC[C@@]2(O)C3Cc4ccc(O)c5c4C2(CCN3CC2CC2)[C@H]1O5` (stereo partly specified), the Potency entry is “inactive”.

As to `Clc1cc(I)cc(Cl)c1NC1=NCCN1`, the Potency entry was “inactive”.

On to `C[C@H](N)CN1CCc2ccc(Br)cc21`, for which the Potency result is “inactive”.

With `NCCCP(=O)(O)O`, the Potency entry is “inactive”.

On to `CCN(CCCl)Cc1ccccc1Br`, for which the Potency result is “inactive”.

On to `CCCn1c(=O)c2[nH]c(C3CCCC3)nc2n(CCCOC(=O)c2ccc(S(=O)(=O)F)cc2)c1=O`, for which the Potency result is “inactive”.

Tested on in another experiment: not listed separately
In words: Vero cells viability qHTS for Zika virus inhibitors (AID 1347167). To be noted: cytotoxicity counter-screen (Zika); series mostly up to 45.9 µM. The gist of the method:
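Compounds were tested in concentration series on cells grown in DMEM containing 4% FBS. After 24 to 48 hours, cellular ATP was measured by luminescence with CellTiter Glo.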
As to `CC[C@H](C)[C@H]1O[C@]2(C=C[C@@H]1C)C[C@@H]1C[C@@H](C/C=C(\C)[C@@H](O[C@H]3C[C@H](OC)[C@@H](O[C@H]4C[C@H](OC)[C@@H](O)[C@H](C)O4)[C@H](C)O3)[C@@H](C)/C=C/C=C3\CO[C@@H]4[C@H](O)C(C)=C[C@@H](C(=O)O1)[C@]34O)O2`, the molecule was called inactive.

Regarding `C[C@@H]1[C@@H]2Cc3ccc(O)cc3[C@@]1(C)CCN2CC1CC1`, the outcome was inactive.

For the molecule `O=c1ccc2[nH]cc(C3=CCNCC3)c2[nH]1`, the call was inactive.

(Values after PubChem BioAssay (NCATS).)
